# About 13,000 (27%) of roughly 48,000 compounds showed an effect of 50% or more. The list shows a part of the results.
# Tested on: Wolbachia pipientis
# Experiment: Anti-Wolbachia Cell-Based Screen
# Assay type: functional
# Set-up: scale not given: in the data most compounds retested in dose-response had high values
# Details: 5 µM
row,Structure (SMILES),Percent Effect [%]
1,CCCn1cnnc1CN(C)C(=O)C1CCCN(C2CCN(C)CC2)C1 (stereo unspecified),120.4
2,CC(C)NC(=O)N1CCC2(CC(=O)N(c3cccc(C#N)c3)C2)C1 (stereo unspecified),-3.038
3,Cc1cc(C)n(C2CCN(Cc3c(-c4cc(C)on4)nn(C)c3Cl)C2)n1 (stereo unspecified),0.03188
4,CCC(=O)N(CCC(=O)O)Cc1ccc(F)c(F)c1,121.4
5,CN(C)S(=O)(=O)N1CCCC(c2cccc(Cc3ccccc3)n2)C1 (stereo unspecified),7.511
6,COC(=O)CSCc1noc(-c2ccc(C)cc2)n1,-9.658
7,CC(C)(O)CN1CCC(=O)N(Cc2ccco2)Cc2cc(F)ccc21,108.3
8,Cc1cc(C)c(CNC(=O)NCC(O)c2cccc(F)c2)c(=O)[nH]1 (stereo unspecified),0.6677
9,CN(Cc1nc(N)c2ccccc2n1)CC1CCCN1c1cccnn1 (stereo unspecified),-0.6342
10,O=C(COc1cccc(F)c1)N1CCCCC1c1ccn2ccnc2n1 (stereo unspecified),137.7
11,Cc1cc(C2CCCN2c2ncc(C(N)=O)cc2Cl)no1 (stereo unspecified),-5.991
12,COc1ccc(CNC(C)c2cnc3cc(C)nn3c2C)cc1 (stereo unspecified),8.81
13,CC(C)c1cc(NC(=O)CN2CCCC2Cn2cccn2)on1 (stereo unspecified),-0.3726
14,CC(C)N(C)C(=O)C1CSCN1S(=O)(=O)c1cccs1 (stereo unspecified),24.99
15,CC(C(=O)N1CCCN(c2ncccc2C#N)CC1)n1ccnc1 (stereo unspecified),9.037
16,O=C1Cc2cc(NC(=O)N3CCCN(Cc4cccs4)CC3)ccc2N1,-14
17,O=C(Cc1ccc2c(c1)OCO2)N1CCCN(c2ccccc2)CC1,5.064
18,Cc1cc(CNC(=O)CC2CCN(C(C)C)CC2)n(C)n1,-16.42
19,COCCN(Cc1cccc(OCCO)c1)Cc1ccccc1F,0.9238
20,Cc1cc(C)nc(NC2CC(=O)N(C(C)(C)C)C2)n1 (stereo unspecified),-13.08
21,CNC(=O)[C@H]1C[C@@H]2CN(C(=O)c3ccco3)C[C@@H]2N1S(C)(=O)=O,10.85
22,CN1[C@H](CN2CCCC2)C[C@@H]2CN(Cc3ccoc3)CC[C@@H]21.O=C(O)C(F)(F)F.O=C(O)C(F)(F)F.O=C(O)C(F)(F)F,3.946

row,Structure (SMILES),Percent Effect [%]
1,COc1ccc(-c2noc(Cn3cc4c(n3)CCC4)n2)c(OC)c1OC,2
2,Cc1nc(C)n(CC(C)C(=O)N2CCC(CN3CCOCC3)CC2)n1 (stereo unspecified),-24.3
3,Oc1ncccc1-c1nc(-c2cccc(CN3CCOCC3)c2)no1,-1.647
4,O=C(CCCn1ccnc1)NC1CCCN(c2ccccc2Cl)C1 (stereo unspecified),86.14
5,O=C(C1CCCC1)N1CCn2c(nnc2C2CCCNC2)C1 (stereo unspecified),107.7
6,Cc1cnc(-c2nc(C3CCCN(Cc4cccs4)C3)no2)cn1 (stereo unspecified),85.43
7,O=C(Cc1ccccc1Br)NCC(=O)Nc1cn[nH]c1,-11.75
8,COc1cccc2c(=O)n(Cc3cc(C4CC4)[nH]n3)cnc12,104.8
9,CN(Cc1n[nH]c2c1CCCC2)c1cc(N2CCOCC2)nc(N)n1,14.47
10,CCN(C(=O)CCn1cccn1)C1CC1,0.4672
11,Cn1nccc1CNC(=O)NC1CCN(c2ncccc2Cl)C1 (stereo unspecified),-9.354
12,CC(C)=CCN1CCc2onc(-c3ccc(F)c(F)c3)c2C1,-6.636
13,O=C(NCCCO)Nc1cccc(C[S+]([O-])Cc2ccccc2)c1 (stereo unspecified),-4.621
14,Cc1ccc2c(c1)OC(C)(C)CC2NC(=O)C1CCN(C)CC1 (stereo unspecified),-0.1155
15,Cc1ccc(NC2CCN(C(=O)c3ccnc(N(C)C)c3)CC2)nn1,106.8
16,O=C(O)C(F)(F)F.O=C(c1ccccc1F)N1CCCn2c(CN3CCCCC3)nnc2C1,18.71
17,O=C(CCCNC(=O)NCC1CCCO1)Nc1ccc(Cl)cc1 (stereo unspecified),100.3
18,O=C(NCc1cn2cccnc2n1)C1CC(=O)N(Cc2cccnc2)C1 (stereo unspecified),-8.48
19,CCC1CN(c2cnn(C)c(=O)c2Cl)CCO1 (stereo unspecified),22.68
20,CCOC(=O)c1cnn(-c2cc(C)ccn2)c1N,-12.86
21,NC(=O)C1(c2cnccn2)CCCN1Cc1ccc(F)c(F)c1 (stereo unspecified),80.27
22,O=C(CN1CCOC(c2ccccc2C(F)(F)F)C1)NC1CC1 (stereo unspecified),8.433

row,Structure (SMILES),Percent Effect [%]
1,CCOc1cc(=O)n2c(c1C(=O)OCc1ccc(OC)cc1)CCCC2,91.51
2,COCCOc1ccc(CNc2nc3ccccc3nc2N)cn1,162.2
3,CS(=O)(=O)N1CCO[C@@H]2CCN(C(=O)c3cccs3)CC[C@H]21,-2.724
4,Cc1ncc(CN2CCCC(c3cc(C(N)=O)[nH]n3)C2)s1 (stereo unspecified),121.8
5,Cc1ccc(C(=O)NS(=O)(=O)c2cccc3cnccc23)c(=O)[nH]1,-6.684
6,Cc1ccc(C(=O)N(C)CCNS(C)(=O)=O)cc1Br,-2.447
7,c1cnnc(N2CCCC2CNCc2noc(C3CC3)n2)c1 (stereo unspecified),124.8
8,FC(F)(F)c1cc(NCCn2ncnn2)nc(-c2cccnc2)n1,-6.298
9,Cc1ccc(S(=O)(=O)NC(=O)COc2ccc(CC#N)cc2)s1,-2.544
10,Cc1cccc(OC2CCN(S(=O)(=O)Cc3cccc(F)c3)CC2)n1,-8.664
11,CNC(=O)c1cn2cc(-c3ccccc3Cl)n(CC=C(C)C)c(=O)c2n1,16.22
12,Nc1ncc(CN2C[C@H](C3CC3)[C@@H](N)C2)cn1,-6.254
13,CCn1ccnc1CN1CCCN(C(=O)c2ccc(C#N)cc2)CC1,-7.951
14,CCNC(=O)[C@@H]1C[C@H](N)CN1c1cc(CC)nc(N(C)C)n1,116.6
15,COCCC1COC2(CCN(C(=O)C3CCCC3)CC2)C1 (stereo unspecified),-1.347
16,O=C1O[C@@H]2CN(c3ccncc3)C[C@@H]2N1CCCc1ccc(F)cc1,-4.206
17,CCCn1[nH]cc/c1=N\C(=O)CN1CCC[C@H]1CO,0.9827
18,Cc1cc(NC(=O)C(C)N2CCN(c3nccs3)CC2)on1 (stereo unspecified),-1.934
19,COc1ccc2c(c1)OCC(CNC(=O)c1ccncc1)C2 (stereo unspecified),2.151
20,CN(C)C(=O)N1CCN(C(=O)Nc2nc(-c3ccccc3)ns2)CC1,-9.811
21,Cc1ccc(C(=O)Nc2ccc(S(=O)(=O)/N=C3\CCCN3C)cc2)s1,80.8
22,Cc1cnn(CC(C)NCc2nc(-c3ccco3)no2)c1 (stereo unspecified),2.799

row,Structure (SMILES),Percent Effect [%]
1,c1cc(-c2c[nH]c([C@@H]3COCCN3Cc3ncc[nH]3)n2)ccn1,-5.75
2,O=c1cc(N2CCNCC2)cnn1CCc1ccc(F)cc1,-7.094
3,CC(C1CCN(Cc2c(Cl)ccc(O)c2Cl)CC1)N1CCN(C)CC1 (stereo unspecified),2.442
4,CCCC(=O)NCc1cccc(C(=O)OC)c1,-9.94
5,COCCN1CCC(CNC(=O)c2cc(Cl)c[nH]2)CC1,92.15
6,O=C1COc2ccc(S(=O)(=O)NC3CC3)c3c2N1CCC3,-10.68
7,COc1cc2c(cc1OC)CN(C(=O)Cn1nc(C)cc1C)CC2,1.135
8,CC1=C(C(=O)N2CCOC(Cc3cccc(C(F)(F)F)c3)C2)OCCO1 (stereo unspecified),-4.78
9,CCS(=O)(=O)c1ncc(CN2CCOCC2)n1CCCc1ccccc1,6.125
10,COCCNC(=O)[C@H]1C[C@@H]2CCN(CCc3ccccc3)C[C@H]2O1.O=C(O)C(F)(F)F,28.03
11,CCc1cc(NCCc2cccnc2)n2nc(C)c(C)c2n1,15.8
12,Cc1cc(C)c2nc(CN3CCC(N4CCOC4=O)CC3)cc(O)c2c1,-3.092
13,C[C@@H](N)C(=O)N1CCC(c2[nH]ncc2-c2ccccc2)CC1,132.4
14,N#Cc1ccccc1N1CCCN(CC(=O)Nc2ccccc2Cl)CC1,11.85
15,Cc1ccc(-c2nc(CCNC(=O)NC3CCN(C)CC3)co2)cc1,-5.87
16,CN(Cc1nnc(-c2ccco2)o1)CC1CCCN1c1cccnn1 (stereo unspecified),6.587
17,CCC(Nc1cccc(OC)c1)C(=O)N(CCOC)Cc1cnn(C)c1 (stereo unspecified),-17.99
18,CC(C)(C)c1cc(NC(=O)CN2CCCC2Cn2cccn2)on1 (stereo unspecified),83.96
19,CN1CCN(S(=O)(=O)N2CCCCC2CCc2ccc(O)cc2)CC1 (stereo unspecified),-0.6049
20,COC[C@H]1CC[C@H]2[C@H](CCN2S(=O)(=O)Cc2ccccc2)O1,-8.908
21,Cc1ccc(N2CC[C@H](O)[C@@H]2Cc2cnn(C)c2)nn1,105.5
22,CCC(C)(C)NC(=O)CSCc1ccc(S(=O)(=O)N(C)C)o1,5.588

row,Structure (SMILES),Percent Effect [%]
1,CCC(CNS(C)(=O)=O)Oc1ccccc1C (stereo unspecified),8.016
2,Cn1ccnc1C(=O)NC[C@@H]1OC[C@H]2CN(CC3CC3)CC[C@H]21.O=C(O)C(F)(F)F,-43.28
3,O=C(O)C(F)(F)F.c1coc(CN2CCO[C@H]3[C@H](OCC4CCCC4)CC[C@@H]32)c1,101
4,Cc1ccc(C(=O)NC2CCN(C(=O)Nc3ccccn3)CC2)o1,4.828
5,O=C(O)C(F)(F)F.O=C(c1ccco1)N1C[C@H]2CCCN(Cc3cccs3)[C@H]2C1,-3.839
6,COc1ccc2c(c1)CCCC2CC(=O)NCC(=O)O (stereo unspecified),-14.49
7,CNC(=O)[C@@]12CCCN(c3ncccn3)[C@@H]1CN(C(=O)NC(C)C)C2,-11.1
8,O=C(Cn1nc2c(cc1=O)CCCC2)NC(C(=O)O)c1ccccc1 (stereo unspecified),110.7
9,O=C1CC(N(C(=O)COc2ccc(F)cc2F)C2CC2)C(=O)N1 (stereo unspecified),87.23
10,CCCc1nnc(N2CCN(c3ccccc3F)CC2)o1,104.4
11,CCOC(=O)CNc1nc(COC)nc2c1cnn2C,5.543
12,Cc1ccc(F)c(NC(=O)CCC(=O)N(C)Cc2nc(C)c[nH]2)c1,-39.22
13,Cn1cnc(-c2nc(C(=O)NCC3CCCO3)c3ccccn23)c1 (stereo unspecified),-2.484
14,CCc1noc(C)c1C(=O)N1C[C@H](NS(C)(=O)=O)[C@@H](C2CC2)C1,7.684
15,Cc1noc([C@@]23CCO[C@@H]2CCN(C(=O)c2c(C)noc2C)C3)n1,-5.968
16,CN(C)Cc1n[nH]c2c1CCN(Cc1cccs1)C2.O=C(O)C(F)(F)F.O=C(O)C(F)(F)F,-7.744
17,CNS(=O)(=O)c1ccc(CNC(=O)c2cc(C)no2)cc1,3.551
18,CS(=O)(=O)Cc1cc(Cl)c2c(c1)OCCCO2,18.55

# — ChEMBL document CHEMBL3988442, “University of Dundee, Small-Polar-MMV Screening Library” (2021)
